Assay results taken from the supplement of paper PMC11732987, “Enantioselective OTUD7B fragment discovery through chemoproteomics screening and high-throughput optimisation” (Communications Chemistry, 2025).

Key:
Assay in all cases: log2 ratio of Biotin-Ahx-Ub-VS probe labelling (fragment/DMSO); higher = less target engagement (more negative = stronger competition), active = hit call of the paper (q ≤ 0.05, log2 ratio ≤ -1)
Conditions in all cases: compound concentration: 200 uM; treatment time: 3 h
USP42 = molecular target: T1, USP42 (UniProt Q9H9J4)
T1 sequence (whole entry): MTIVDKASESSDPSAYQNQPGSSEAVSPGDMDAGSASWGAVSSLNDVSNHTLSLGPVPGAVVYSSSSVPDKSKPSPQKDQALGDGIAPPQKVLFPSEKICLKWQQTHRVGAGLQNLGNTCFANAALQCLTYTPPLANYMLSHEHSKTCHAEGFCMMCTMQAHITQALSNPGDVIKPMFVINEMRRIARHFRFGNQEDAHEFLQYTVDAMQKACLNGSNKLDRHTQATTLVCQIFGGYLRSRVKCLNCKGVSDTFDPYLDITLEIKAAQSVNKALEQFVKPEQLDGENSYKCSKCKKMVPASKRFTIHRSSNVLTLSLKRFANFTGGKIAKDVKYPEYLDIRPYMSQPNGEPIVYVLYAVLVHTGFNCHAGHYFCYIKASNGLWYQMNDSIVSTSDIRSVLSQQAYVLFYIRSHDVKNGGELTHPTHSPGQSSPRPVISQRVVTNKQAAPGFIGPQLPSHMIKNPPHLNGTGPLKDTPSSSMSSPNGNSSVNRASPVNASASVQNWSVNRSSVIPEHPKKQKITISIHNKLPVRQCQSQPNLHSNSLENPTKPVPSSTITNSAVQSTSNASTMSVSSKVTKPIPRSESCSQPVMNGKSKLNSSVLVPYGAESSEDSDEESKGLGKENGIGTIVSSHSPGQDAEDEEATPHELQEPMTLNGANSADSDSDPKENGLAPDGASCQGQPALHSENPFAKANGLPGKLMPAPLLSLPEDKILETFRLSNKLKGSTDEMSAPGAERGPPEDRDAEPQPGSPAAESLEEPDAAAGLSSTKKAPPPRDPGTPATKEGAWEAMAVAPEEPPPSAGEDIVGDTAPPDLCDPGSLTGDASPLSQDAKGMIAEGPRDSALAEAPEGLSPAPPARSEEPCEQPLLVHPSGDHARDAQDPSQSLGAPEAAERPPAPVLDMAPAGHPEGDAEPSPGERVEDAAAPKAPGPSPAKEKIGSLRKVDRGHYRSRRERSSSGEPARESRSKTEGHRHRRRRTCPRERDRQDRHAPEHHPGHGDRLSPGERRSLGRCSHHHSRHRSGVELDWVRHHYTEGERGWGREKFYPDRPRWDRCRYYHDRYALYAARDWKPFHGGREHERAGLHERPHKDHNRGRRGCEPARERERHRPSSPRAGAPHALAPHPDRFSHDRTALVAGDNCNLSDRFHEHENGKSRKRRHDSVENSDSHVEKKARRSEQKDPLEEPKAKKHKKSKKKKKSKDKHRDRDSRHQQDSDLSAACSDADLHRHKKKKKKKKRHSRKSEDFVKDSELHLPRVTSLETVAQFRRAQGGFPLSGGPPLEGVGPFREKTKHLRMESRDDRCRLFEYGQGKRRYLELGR
Outline: (§1)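 Labelled DUBs from HEK293T lysate were NeutrAvidin-enriched, digested with LysC and trypsin, and run by diaPASEF LC-MS/MS. Before that, each 495 µg sample in Tris/CHAPS/IGEPAL buffer with protease inhibitors was treated in triplicate with fragment at 200 µM or vehicle for 3 h, then with Biotin-Ahx-Ub-VS at 0.5 µM final for 1 h. Values are average log2 ratios of fragment over vehicle by unpaired t-test, based on global-median-normalised Spectronaut label-free quantities from proteins with ≥2 unique peptides.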

USP46 = USP46 (UniProt P62068)
Outline: as §1

USP47 = molecular target: T2, USP47 (UniProt Q96K76)
T2 sequence (whole entry): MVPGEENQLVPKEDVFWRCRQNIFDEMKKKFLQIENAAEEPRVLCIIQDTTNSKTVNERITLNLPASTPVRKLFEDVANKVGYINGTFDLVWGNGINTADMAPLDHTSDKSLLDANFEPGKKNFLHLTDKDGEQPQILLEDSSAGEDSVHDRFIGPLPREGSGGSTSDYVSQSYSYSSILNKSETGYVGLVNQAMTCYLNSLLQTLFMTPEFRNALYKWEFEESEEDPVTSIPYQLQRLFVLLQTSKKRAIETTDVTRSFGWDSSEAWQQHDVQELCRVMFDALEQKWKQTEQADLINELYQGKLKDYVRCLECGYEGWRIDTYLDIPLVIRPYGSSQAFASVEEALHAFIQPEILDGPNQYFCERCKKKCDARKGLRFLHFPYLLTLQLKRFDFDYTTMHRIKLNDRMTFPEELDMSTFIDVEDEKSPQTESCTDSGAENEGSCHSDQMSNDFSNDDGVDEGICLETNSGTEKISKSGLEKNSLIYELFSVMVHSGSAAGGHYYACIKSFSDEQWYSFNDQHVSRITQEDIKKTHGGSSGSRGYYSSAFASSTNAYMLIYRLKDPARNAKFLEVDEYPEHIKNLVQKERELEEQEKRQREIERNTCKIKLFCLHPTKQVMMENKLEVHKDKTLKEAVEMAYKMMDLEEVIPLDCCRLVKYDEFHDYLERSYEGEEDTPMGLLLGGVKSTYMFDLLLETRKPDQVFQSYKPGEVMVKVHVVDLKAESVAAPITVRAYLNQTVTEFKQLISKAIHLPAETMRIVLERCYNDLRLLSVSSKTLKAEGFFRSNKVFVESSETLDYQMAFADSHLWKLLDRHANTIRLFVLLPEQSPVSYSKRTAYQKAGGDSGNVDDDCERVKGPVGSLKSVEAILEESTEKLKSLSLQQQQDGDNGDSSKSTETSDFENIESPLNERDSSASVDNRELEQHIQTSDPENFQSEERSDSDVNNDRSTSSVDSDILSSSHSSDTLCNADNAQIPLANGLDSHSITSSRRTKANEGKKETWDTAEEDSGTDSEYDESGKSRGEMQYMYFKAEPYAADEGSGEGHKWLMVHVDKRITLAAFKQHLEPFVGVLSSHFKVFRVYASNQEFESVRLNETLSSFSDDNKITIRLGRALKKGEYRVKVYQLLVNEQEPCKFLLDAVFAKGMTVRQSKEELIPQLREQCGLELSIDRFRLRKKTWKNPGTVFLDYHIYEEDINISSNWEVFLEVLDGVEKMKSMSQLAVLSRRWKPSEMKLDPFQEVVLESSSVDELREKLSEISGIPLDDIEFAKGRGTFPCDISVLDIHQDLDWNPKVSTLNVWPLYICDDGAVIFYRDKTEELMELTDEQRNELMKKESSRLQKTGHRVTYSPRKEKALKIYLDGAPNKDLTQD
Outline: as §1

USP48 = molecular target: T3, USP48 (UniProt Q86UV5)
T3 sequence (whole entry): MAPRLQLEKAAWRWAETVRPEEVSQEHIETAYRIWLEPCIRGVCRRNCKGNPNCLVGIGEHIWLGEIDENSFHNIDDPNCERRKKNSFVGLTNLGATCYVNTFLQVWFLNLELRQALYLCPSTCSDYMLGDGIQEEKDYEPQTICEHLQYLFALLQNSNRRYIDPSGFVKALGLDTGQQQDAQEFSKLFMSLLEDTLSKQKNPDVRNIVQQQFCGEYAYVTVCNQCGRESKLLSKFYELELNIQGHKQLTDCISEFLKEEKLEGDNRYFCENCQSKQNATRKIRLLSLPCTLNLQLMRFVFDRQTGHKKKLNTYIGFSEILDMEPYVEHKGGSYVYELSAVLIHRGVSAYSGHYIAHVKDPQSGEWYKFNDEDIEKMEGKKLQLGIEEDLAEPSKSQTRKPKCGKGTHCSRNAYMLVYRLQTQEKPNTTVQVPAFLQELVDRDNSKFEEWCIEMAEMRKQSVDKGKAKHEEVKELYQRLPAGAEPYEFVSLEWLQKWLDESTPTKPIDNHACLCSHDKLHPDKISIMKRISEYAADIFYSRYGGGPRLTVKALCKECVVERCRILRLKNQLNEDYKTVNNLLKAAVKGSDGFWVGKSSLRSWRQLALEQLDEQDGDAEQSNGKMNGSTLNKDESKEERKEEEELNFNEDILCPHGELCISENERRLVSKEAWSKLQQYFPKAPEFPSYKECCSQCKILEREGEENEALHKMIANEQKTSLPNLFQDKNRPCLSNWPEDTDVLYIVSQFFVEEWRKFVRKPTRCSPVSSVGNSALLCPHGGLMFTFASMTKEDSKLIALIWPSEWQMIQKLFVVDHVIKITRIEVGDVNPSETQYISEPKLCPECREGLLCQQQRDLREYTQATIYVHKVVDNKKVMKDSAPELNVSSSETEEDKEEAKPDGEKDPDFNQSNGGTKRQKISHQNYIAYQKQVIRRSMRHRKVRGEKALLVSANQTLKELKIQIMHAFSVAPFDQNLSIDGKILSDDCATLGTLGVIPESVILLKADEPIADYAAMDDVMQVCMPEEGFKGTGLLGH
Outline: as §1

USP5 = molecular target: T4, USP5 (UniProt P45974)
T4 sequence (whole entry): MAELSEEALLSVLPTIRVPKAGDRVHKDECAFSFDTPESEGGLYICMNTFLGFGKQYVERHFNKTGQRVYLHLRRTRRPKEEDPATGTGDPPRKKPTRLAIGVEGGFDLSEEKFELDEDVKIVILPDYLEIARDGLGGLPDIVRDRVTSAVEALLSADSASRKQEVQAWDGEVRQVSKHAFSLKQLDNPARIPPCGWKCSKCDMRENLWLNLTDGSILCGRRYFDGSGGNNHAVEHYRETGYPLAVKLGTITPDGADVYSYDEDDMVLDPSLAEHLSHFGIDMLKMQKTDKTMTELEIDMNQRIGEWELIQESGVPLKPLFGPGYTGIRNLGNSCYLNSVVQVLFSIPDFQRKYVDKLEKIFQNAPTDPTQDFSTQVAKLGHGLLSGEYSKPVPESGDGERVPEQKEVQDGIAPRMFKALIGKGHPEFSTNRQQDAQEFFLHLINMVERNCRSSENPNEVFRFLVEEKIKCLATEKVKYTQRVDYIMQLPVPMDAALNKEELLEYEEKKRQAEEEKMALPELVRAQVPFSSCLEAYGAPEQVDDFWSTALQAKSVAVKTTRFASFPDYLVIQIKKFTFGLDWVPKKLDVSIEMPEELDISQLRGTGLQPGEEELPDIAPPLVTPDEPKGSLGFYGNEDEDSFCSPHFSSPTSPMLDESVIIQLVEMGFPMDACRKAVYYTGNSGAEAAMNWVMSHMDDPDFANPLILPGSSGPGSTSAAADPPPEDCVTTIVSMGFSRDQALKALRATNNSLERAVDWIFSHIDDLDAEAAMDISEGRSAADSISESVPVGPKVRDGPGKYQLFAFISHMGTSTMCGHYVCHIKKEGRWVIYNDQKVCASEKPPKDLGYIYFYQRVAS
Outline: as §1

USP54 = USP54 (UniProt Q70EL1)
Outline: as §1

USP7 = USP7 (UniProt Q93009)
Outline: as §1

USP8 = molecular target: T5, USP8 (UniProt P40818)
T5 sequence (whole entry): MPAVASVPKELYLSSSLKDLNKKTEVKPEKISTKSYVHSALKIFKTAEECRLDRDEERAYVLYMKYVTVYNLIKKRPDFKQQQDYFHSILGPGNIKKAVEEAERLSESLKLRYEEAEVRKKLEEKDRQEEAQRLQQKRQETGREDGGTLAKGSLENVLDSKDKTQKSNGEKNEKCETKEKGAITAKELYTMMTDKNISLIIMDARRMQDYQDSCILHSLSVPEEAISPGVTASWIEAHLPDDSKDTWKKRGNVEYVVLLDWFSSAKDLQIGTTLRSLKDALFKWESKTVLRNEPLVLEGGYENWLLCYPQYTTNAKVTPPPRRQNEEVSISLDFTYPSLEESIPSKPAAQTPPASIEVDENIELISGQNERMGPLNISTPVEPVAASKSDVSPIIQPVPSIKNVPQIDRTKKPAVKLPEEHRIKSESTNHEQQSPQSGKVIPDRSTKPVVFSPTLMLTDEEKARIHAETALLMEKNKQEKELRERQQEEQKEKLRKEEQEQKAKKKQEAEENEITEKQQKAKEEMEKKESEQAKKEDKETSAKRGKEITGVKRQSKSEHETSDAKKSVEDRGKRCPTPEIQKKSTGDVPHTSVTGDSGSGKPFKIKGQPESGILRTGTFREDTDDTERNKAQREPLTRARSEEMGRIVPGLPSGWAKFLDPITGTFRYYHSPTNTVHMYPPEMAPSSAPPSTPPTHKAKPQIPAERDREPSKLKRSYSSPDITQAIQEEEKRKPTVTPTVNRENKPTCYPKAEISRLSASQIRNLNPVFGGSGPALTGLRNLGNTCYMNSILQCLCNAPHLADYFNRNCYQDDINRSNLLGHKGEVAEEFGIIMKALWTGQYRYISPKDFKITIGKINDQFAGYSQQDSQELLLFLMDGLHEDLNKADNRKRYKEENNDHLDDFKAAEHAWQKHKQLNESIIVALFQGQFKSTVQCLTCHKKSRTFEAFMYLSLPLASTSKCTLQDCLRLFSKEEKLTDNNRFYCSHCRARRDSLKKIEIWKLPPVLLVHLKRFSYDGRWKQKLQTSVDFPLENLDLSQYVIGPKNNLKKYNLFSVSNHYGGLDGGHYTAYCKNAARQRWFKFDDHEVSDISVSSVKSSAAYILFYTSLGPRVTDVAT
Outline: as §1

Measured: log2 ratio of Biotin-Ahx-Ub-VS probe labelling

Sequence of USP7 (Q93009 whole entry, looked up): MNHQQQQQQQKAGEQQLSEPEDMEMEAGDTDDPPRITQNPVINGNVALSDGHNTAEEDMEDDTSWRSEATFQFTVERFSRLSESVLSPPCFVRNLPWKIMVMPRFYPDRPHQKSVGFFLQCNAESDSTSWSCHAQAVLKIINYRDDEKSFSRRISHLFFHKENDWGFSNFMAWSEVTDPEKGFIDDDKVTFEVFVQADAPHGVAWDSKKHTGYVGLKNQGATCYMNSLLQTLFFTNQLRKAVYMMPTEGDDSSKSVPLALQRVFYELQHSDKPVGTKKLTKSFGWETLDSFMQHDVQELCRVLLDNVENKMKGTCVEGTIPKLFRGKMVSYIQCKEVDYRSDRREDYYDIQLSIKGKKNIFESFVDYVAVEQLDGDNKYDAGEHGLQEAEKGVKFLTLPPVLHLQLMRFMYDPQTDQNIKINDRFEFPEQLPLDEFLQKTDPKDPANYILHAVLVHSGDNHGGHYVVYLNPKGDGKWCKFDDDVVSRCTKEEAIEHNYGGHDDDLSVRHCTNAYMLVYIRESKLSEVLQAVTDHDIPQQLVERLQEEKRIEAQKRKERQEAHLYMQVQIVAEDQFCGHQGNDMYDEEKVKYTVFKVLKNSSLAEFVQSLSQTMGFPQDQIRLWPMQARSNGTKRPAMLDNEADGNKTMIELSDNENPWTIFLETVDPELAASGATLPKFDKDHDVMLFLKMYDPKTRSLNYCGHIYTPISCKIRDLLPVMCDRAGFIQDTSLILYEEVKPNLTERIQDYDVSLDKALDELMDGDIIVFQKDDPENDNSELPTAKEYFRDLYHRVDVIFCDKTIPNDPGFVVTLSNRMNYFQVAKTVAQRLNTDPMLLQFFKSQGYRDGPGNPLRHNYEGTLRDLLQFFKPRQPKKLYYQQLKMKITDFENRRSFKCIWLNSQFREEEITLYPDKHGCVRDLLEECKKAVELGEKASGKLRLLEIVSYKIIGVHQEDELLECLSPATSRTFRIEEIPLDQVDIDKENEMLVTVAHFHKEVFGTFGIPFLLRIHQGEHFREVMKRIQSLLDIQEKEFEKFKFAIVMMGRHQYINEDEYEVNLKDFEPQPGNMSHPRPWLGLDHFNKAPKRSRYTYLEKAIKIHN
Sequence of USP54 (Q70EL1 whole entry): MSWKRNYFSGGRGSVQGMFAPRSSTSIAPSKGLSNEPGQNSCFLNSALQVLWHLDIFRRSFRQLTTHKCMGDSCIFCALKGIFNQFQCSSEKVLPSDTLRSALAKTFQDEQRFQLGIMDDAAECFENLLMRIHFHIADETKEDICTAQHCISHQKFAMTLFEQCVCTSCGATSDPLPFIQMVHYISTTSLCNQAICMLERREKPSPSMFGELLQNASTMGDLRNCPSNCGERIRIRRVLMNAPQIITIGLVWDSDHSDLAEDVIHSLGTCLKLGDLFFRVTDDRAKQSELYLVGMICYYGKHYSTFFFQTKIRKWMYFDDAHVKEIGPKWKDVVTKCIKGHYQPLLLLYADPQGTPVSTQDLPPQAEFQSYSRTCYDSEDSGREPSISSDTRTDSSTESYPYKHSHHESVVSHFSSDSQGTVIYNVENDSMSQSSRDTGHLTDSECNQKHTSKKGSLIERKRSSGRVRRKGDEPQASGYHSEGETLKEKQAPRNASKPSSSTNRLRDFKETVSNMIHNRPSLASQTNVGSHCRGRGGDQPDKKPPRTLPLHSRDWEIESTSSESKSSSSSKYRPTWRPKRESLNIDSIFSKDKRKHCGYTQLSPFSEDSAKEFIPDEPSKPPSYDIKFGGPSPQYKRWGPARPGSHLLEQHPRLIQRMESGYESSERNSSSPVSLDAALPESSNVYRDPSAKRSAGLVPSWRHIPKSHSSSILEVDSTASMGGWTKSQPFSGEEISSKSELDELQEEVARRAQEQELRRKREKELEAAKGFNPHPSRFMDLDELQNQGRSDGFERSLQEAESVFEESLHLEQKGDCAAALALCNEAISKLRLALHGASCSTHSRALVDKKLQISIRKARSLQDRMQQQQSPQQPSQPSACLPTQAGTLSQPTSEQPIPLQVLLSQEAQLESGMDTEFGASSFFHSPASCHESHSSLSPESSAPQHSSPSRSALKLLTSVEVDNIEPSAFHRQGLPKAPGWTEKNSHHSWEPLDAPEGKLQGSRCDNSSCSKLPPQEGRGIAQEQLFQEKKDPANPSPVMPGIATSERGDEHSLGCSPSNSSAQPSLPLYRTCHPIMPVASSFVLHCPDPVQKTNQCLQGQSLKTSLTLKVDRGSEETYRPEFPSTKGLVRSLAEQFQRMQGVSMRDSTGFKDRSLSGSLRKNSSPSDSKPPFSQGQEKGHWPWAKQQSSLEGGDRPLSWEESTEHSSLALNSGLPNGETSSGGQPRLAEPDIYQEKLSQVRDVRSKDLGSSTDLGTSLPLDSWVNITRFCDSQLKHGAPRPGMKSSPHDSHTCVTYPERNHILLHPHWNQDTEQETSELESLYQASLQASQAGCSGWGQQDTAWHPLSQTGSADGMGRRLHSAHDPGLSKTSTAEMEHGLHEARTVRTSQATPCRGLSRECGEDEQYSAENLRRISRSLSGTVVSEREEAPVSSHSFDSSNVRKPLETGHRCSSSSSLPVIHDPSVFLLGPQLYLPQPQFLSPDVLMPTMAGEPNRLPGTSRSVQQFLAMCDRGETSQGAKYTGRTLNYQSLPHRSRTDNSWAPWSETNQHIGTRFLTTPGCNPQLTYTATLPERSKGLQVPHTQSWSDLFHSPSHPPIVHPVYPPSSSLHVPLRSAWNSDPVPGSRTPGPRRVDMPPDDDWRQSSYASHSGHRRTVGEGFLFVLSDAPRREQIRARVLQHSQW
Sequence of USP46 (P62068 whole entry): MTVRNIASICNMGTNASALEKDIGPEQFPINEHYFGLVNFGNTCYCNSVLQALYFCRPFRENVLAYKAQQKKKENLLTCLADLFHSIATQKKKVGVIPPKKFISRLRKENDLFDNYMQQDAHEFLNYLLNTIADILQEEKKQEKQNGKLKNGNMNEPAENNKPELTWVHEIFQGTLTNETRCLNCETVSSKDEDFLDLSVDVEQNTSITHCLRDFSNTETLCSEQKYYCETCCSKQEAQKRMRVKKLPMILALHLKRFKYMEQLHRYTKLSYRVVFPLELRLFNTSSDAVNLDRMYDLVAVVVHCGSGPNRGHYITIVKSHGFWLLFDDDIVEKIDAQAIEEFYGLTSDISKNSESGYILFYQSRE

CC(NC(=O)CCl)c1cc2n(n1)CCCC2.Cl (stereo not drawn)
inactive: USP42 0.487 | USP46 -0.0285 | USP47 0.43 | USP48 -0.017 | USP5 -0.437 | USP54 0.53 | USP7 -0.279 | USP8 0.0604
